From PubChem BioAssay
RECQ1 helicase: blocks DNA unwinding by human RECQ1. P46063. RECQ1 DNA unwinding, red fluorescence kinetic read. Potency, µM (top dose mostly 57.3 µM), without a hit: at the top dose activity, negative = inhibition, hits mostly inhibitors. hit rate 0.54% among 240,000. AID 2549;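 also: plate controls were vehicle for no effect and no enzyme for full effect; nearly all actives have a fitted effect of over 30% in size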
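50 nM RECQ1T1 preincubated 15 min with compound in Tris pH 8.0 buffer with MgCl2, DTT, Tween-20 and 2.5 ug/ml poly(dI-dC); started with 200 nM TAMRA/BHQ-2 forked duplex and 2 mM ATP. Unwinding read as fluorescence (525/598 nm), two reads 2 h apart.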
APEX1 inh: inhibitors of human APE1 endonuclease; Potency, µM (series often up to 65.8 µM), for the others: at the top dose activity change, negative = inhibition, most hits filed as inhibitors; P27695; recombinant APE1, TAMRA/BHQ-2 abasic DNA cleavage fluorescence; hit rate 0.35% among 350,000;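 also: plate controls were vehicle for no effect and reference inhibitor for full effect; nearly all actives have a fitted effect of over 55% in size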
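Step 1: APE1 (0.75 nM) with compound, 15 min RT. Step 2: add 50 nM fluorophore/quencher THF duplex. Step 3: three fluorescence reads 60 s apart (525/598 nm); read 3 minus read 1 = reaction progress.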
GCN5L2 inh: inhibitors of human GCN5L2 histone acetyltransferase | Q92830 | AID 504327 | Potency, µM (doses to about 58.9 µM), inactives show top-dose activity change, negative = inhibition, hits mostly inhibitors | hit rate 0.21% among 390,000 | GCN5L2 HAT assay, ThioGlo1 CoA-SH fluorescence
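ThioGlo1-coupled HAT assay: 20nM GCN5L2, 70uM acetyl-CoA, 75uM H3(1-25) peptide, pH 7.5. Fluorescence read at 340/540nm at start and after 20 min at room temperature.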
BLM helicase inh: Bloom syndrome helicase (human) inhibition. P54132. recombinant BLM DNA unwinding, fluorescence dequenching. Potency, µM (highest dose often 56.1 µM), without a hit: top-dose activity change, negative = inhibition, usual class: inhibitors. hit rate 0.2% among 350,000. AID 2528;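 also: plate controls were vehicle for no effect and no enzyme for full effect; nearly all actives have a fitted effect of over 35% in size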
Target sequence (P54132 whole entry, looked up): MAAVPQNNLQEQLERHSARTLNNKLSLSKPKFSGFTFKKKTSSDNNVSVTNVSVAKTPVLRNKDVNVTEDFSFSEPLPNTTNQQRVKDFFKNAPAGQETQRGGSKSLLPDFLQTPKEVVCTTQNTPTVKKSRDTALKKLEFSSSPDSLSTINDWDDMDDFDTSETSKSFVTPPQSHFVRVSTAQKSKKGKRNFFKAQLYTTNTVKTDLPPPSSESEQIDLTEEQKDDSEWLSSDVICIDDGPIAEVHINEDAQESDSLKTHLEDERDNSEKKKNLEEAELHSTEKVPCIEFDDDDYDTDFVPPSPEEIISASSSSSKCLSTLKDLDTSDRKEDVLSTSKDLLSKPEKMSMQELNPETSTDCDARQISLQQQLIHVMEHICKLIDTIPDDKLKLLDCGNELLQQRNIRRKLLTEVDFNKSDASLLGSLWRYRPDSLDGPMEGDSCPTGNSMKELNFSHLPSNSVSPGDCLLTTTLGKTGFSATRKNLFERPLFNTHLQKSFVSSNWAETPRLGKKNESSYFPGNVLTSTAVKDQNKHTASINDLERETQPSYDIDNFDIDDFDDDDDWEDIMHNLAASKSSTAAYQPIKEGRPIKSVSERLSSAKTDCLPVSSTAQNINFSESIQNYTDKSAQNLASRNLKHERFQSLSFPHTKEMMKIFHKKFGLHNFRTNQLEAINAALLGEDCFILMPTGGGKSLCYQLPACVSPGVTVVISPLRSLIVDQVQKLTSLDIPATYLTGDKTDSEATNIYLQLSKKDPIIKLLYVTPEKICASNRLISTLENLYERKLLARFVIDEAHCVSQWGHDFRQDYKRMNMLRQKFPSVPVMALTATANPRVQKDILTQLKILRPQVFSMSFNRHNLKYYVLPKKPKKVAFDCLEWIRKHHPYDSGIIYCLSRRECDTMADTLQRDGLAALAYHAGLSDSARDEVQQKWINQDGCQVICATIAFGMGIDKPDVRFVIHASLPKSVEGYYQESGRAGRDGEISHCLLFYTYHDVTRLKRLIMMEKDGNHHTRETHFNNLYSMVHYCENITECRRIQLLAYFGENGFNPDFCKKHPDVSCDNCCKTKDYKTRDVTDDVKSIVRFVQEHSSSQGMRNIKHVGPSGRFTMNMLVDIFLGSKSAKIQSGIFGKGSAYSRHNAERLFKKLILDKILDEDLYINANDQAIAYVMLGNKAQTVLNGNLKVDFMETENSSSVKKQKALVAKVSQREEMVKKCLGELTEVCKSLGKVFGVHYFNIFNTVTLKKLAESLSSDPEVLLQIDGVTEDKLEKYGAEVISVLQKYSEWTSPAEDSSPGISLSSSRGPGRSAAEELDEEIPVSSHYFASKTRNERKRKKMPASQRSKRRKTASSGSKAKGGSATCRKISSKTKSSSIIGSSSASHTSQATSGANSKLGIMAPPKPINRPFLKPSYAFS
TDP1 inh: inhibitors of human tyrosyl-DNA phosphodiesterase TDP1. hit rate 0.28% among 350,000. Q9NUW8. AID 485290. recombinant TDP1, AlphaScreen DNA substrate cleavage. Potency, µM (doses to about 130 µM), without a hit: top-dose activity change, negative = inhibition, actives largely listed as inhibitors; also: nearly all actives have a fitted effect of over 40% in size
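Tdp1 1 nM final; 15 min RT w/ cpd; substrate 15 nM, 5 min; beads 10 ug/ml, 10 min; AlphaScreen read. Neg ctrl: no enzyme.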
LMNA splice mod: LMNA splicing modulation; Potency, µM (top dose mostly 46.1 µM), inactives show at the top dose ratio change, negative = inhibition, usual class: inhibitors; HeLa LMNA splicing GFP/RFP minigene ratio, 48 h; hit rate 0.01% among 200,000; active = well fitted inhibition curve with a large enough effect in the signal ratio, with a control signal flat, not every such curve was filed as active; inconclusive = small, poorly fitted or top-dose-only effect, or effect the other way, or a change in a side signal; the % refers to the signal ratio
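S3 HeLa stable clones carrying a lamin A-EGFP splicing minigene plus DsRed2 were seeded at 600 cells/well in Opti-MEM with 2% FBS, pin-dosed and incubated 48 h at 37°C. Acumen cytometry (488 nm) gave the GFP/RFP total-intensity ratio.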
* marks the source's active call; other numbers are inactive results; i = inactive; ? = inconclusive; . = not tested or not shown; ! = a repeat was not active; [ ] = dose if it differs, or a comment. In the library only some 0.9% were active in any assay of this set; here they are far more common. Unless noted, calls follow the shape of the dose curve; as a rule, active = well fitted curve in the direction sought with a large enough effect; inconclusive = small, poorly fitted or top-dose-only effect, or another doubt; inactive = no such curve, though single readings can be large; an effect the other way counts as inactive or inconclusive. Unless noted, % is scaled to controls: 0 for no effect and ±100 for the full control effect; potency is read from the fitted curve at half-maximal effect.

SMILES | RECQ1 helicase | APEX1 inh | GCN5L2 inh | BLM helicase inh | TDP1 inh | LMNA splice mod
COc1ccc(N(C(=O)c2ccc(S(=O)(=O)N3CCOCC3)cc2)C2C=CS(=O)(=O)C2)cc1 (configuration not stated) | i | 15% | 2.2µM* | -1% | 2% | 2%
Cc1nnc2c3ccccc3c(-c3cccs3)nn12 | -8% | 1% | -8% | -8% | 2% | 7.9µM*
Cc1ccccc1-c1nc(NCCN2CCOCC2)c2ccccc2n1 | -4% | 4% | -13% | -2% | 7.9µM* | 9%
CCc1ccc(CCOc2ccc(CC3SC(=O)NC3=O)cc2)nc1 (configuration not stated) | -10% | 19% | -12% | 2% | 13% | .
COC(=O)c1cc(O)c(O)c(O)c1 | -1% | 14µM* | -2% | 1% | . | ?
Cn1sc(=O)n(Cc2ccccc2)c1=O | -6% | -3% | 20µM* | 0% | 12% | .
O=C(CCCCCCCC(=O)NNC(=O)Nc1ccccc1)NNC(=O)Nc1ccccc1 | -2% | 5% | -30% | 28µM* | -1% | -7%
COc1ccccc1-c1no[n+]([O-])c1C#N | . | -2% | . | . | . | .
COc1cc([C@@H]2c3cc4c(cc3C(OC3OC5COC(C)OC5C(O)C3O)C3COC(=O)[C@@H]32)OCO4)cc(OC)c1O (some centres not stated) | -7% | -6% | . | -4% | 4% | .
O=C(NCc1ccco1)c1cccc2c1C(=O)c1ccc(/C=C/c3ccccc3)cc1S2(=O)=O | . | ? | ? | . | 32µM* | .
Cc1cccc(NC(=O)c2cc3c(=O)n4ccccc4nc3s2)c1 | . | 14%[12.4 µM] | -19% | ? | 79µM* | .
CCOC(=O)/C(C#N)=C/c1cccn1-c1ccc(Cl)cc1 | -17% | -3% | -11% | -5% | -1% | .
COC(=O)c1ccc2[nH]c(C)cc(=O)c2c1 | -7% | -1% | -10% | -4% | 2% | 0%
CC(C)(C)OC(=O)NCC(=O)NNC(=O)c1nc2ccccc2[nH]1 | . | . | . | . | 1% | .
Cc1cccc(C(=O)Nc2ccc(N3CCC(CCN4CCOCC4)CC3)c(C(=O)O)c2)c1 | . | 48% | -9% | 2% | 25µM* | ?
CC1(COc2ccc(CC3SC(=O)NC3=O)cc2)CCCCC1 (configuration not stated) | ? | -1% | 25µM*! | ? | 5% | .
Cc1nc(N=Nc2cc(S(=O)(=O)O)ccc2S(=O)(=O)O)c(COP(=O)(O)O)c(C=O)c1O | -30% | 16µM* | ? | 88% | 5µM* | .
Cc1ccc(N(C)S(=O)(=O)c2ccc3c(c2)CCC(=O)N3)cc1C | . | . | . | . | -3% | .
O=c1[nH]c2ccc(S(=O)(=O)N3CCN(S(=O)(=O)c4ccc5c(c4)OCCO5)CC3)cc2[nH]c1=O | . | . | . | . | 50µM* | .
N#Cc1c(-c2cccc(O)c2)no[n+]1[O-] | . | -3% | . | . | . | .
COc1cccc(Nc2ncc3nc(-c4ccccc4)c(=O)n(Cc4cccs4)c3n2)c1 | 10% | 0% | -5% | -3% | . | ?
O=C1NC(=S)S/C1=C\c1coc2ccccc2c1=O | 20µM* | 6% | -5% | -3% | -2% | .
Cc1ccc(CN2C(=O)N/C(=C\c3cccn3-c3cccc(C(=O)O)c3)C2=O)cc1 | -3% | 16% | ? | -6% | 0% | .
CC1=C(C(=O)OC(C)C)C(c2ccc(Cl)cc2)n2c(s/c(=C\c3ccc(OCC(=O)O)cc3)c2=O)=N1 (configuration not stated) | . | 6.7µM* | ? | -22% | . | .
Nc1ccc(N)c(Cl)c1 | 22µM* | ? | . | . | 0% | .
SMILES | RECQ1 helicase | APEX1 inh | GCN5L2 inh | BLM helicase inh | TDP1 inh | LMNA splice mod
COc1ccc(NS(=O)(=O)c2ccc(NN=Cc3ccc(C(=O)O)cc3)c([N+](=O)[O-])c2)cc1 | . | ? | -21% | . | 45µM* | .
O=C(O)c1ccc(/C=N/Nc2ccc(S(=O)(=O)N3CCCC3)cc2[N+](=O)[O-])cc1 | 8% | 4% | 2% | -3% | 0% | .
Cc1cc(Cn2cnc3c(cnn3C(C)(C)C)c2=O)ccc1F | . | -1% | . | . | . | .
CCC1CCCCC1 | -15% | 1% | -10% | 0% | 11% | .
N=C1C(c2nc3ccccc3c(=O)[nH]2)=C(O)CN1CCc1ccccc1 | -5% | -1% | -8% | -10% | 71µM* | -6%
CC(C)(C)OC(=O)C[C@H]1C/C=C\C[C@H](CC(=O)N[C@H](CO)Cc2ccccc2)C(=O)N[C@H](C(C)(C)C)COC1=O | . | -6% | 2% | . | 3% | .
CC1=CC(=O)c2ccccc2C1=O | -12% | -3% | 3% | 18µM*! | 6% | ?
Cc1cc2c(s1)c1cnn(Cc3ccc(Cl)cc3)c(=O)c1n2C | . | . | . | . | 35µM* | .
CC1CC=CC2C1C(=O)N(Cc1ccccc1)C2c1cccc([N+](=O)[O-])c1 (configuration not stated) | -13% | -2% | . | -4% | 15% | .
N[C@H](C(=O)O)[C@@H]1CC(Cl)=NO1 | . | 4% | . | . | . | .
O=C(O)/C=C/c1cc(F)c(S(=O)(=O)N2CCN(S(=O)(=O)c3ccc4c(c3)OCCO4)CC2)cc1F | . | . | . | . | 50µM* | .
COc1cccc(Cn2c(=O)c(-c3ccc(Cl)cc3)nc3cncnc32)c1 | -11% | ? | -22% | -8% | . | ?
N#C/C(=C/c1ccncc1)c1nc2ccccc2c(=O)[nH]1 | -10% | -2% | -2% | -16% | 5% | .
Cc1ccc(/C=N/NC(=O)Cc2ccc(Cl)cc2)c(O)c1 | . | ? | -8% | -18% | 50µM* | .
O=C1c2ccccc2C(=O)C12OC2c1cccc2ccccc12 (configuration not stated) | 3% | -8% | -8% | 18µM* | -5% | -10%
Cn1c2cc(B(O)O)sc2c2cnn(Cc3ccc(F)cc3F)c(=O)c21 | . | 13µM* | -6% | . | . | .
NCCC(=O)NCCc1cnc[nH]1 | 0%[25.9 µM] | -2% | 2% | 1%[21.4 µM] | 9%[56.1 µM] | ?
N#C/C(C(=O)Nc1ccc(Cl)cc1)=C(/S)Nc1ccccc1 | . | 36% | 7.9µM* | -5% | . | .
CCCCNC1=CC(=O)C(=O)c2ccccc21 | 14% | 8% | -5% | -10% | -3% | .
O=C(Nc1cccc(Cl)c1)c1cccc(N2C(=O)C3CC=CCC3C2=O)c1 (configuration not stated) | . | ? | -10% | -9% | 25µM* | .
N#Cc1cnn(-c2nc(SCc3ccccc3)nc3sc4c(c23)CCCC4)c1N | 7.9µM* | -5% | -15% | -7% | 2% | 19%
O=C(Nc1cccc(S(=O)(=O)NC2=NCCCCC2)c1)c1cc(-c2ccncc2)nc2ccccc12 | -9% | 2% | -26% | -5% | 8% | ?
